We go through 6 molecules from PubChem BioAssay (NCATS).

Assay [1] concerns the target Peroxisome proliferator-activated receptor delta (Homo sapiens) (UniProt Q03181). As to the kind of experiment: qHTS assay for small molecule agonists of peroxisome proliferator-activated receptor delta signaling (AID 588534).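 Further: 0% = DMSO basal wells and 100% = positive control agonist at 10 µM.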 The method in brief:
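Titration series tested in agonist mode on beta-lactamase reporter cells; 18 hrs at 37 C after a 5 hr pre-incubation. Readout: CCF4 fluorescence, 2 hrs RT. Hill equation gives EC50 and maximal response.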

Assay [2] in a line: qHTS assay for small molecule antagonists of peroxisome proliferator-activated receptor delta signaling (AID 588535; active means well fitted inhibition curve with a large enough effect in the signal ratio, with a control signal flat, not every such curve was filed as active; the % refers to the signal ratio;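 on max response: cells co-treated with a PPAR-delta agonist as stimulator during compound exposure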). Particulars: HEK293T PPARd-UAS-bla, beta-lactamase FRET ratio, 18 h; 460 nm channel. An outline of the steps: (§1)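 Antagonist-mode qHTS using GeneBLAzer PPAR-delta-UAS-bla HEK293T cells; compound exposure 18 hrs at 37 C over a titration. Ratiometric CCF4 fluorescence at 460/530 nm; concentration-response points fitted to the Hill equation.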
(In general: qHTS replaces the single test concentration by a dilution series.)

In assay [3] the target is Peroxisome proliferator-activated receptor delta (Homo sapiens) (UniProt Q03181). The description is as above. An outline of the steps:
as §1

Assay [4] addresses Vitamin D3 receptor (Homo sapiens) (UniProt P11473). As to the kind of experiment: qHTS assay for small molecule antagonists of vitamin D receptor signaling (AID 588541).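 Further: receptor activated by calcitriol during compound treatment; series mostly up to about 77 µM; on the % scale 0 is the no-effect control and ±100 the full control effect.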 The method in brief: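 Antagonist-mode beta-lactamase reporter assay: HEK293T VDR-UAS-bla cells were exposed to titrated compound alongside 1-alpha,25-dihydroxyvitamin D3 at 3 nM final for 16 h. Values were normalized to the 50 nM agonist control and DMSO basal, with IC50 and efficacy from Hill equation fits.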

The target in assay [5] is Retinoic acid receptor RXR-alpha (Homo sapiens) (UniProt P19793). Put plainly: qHTS assay for small molecule agonists of retinoid X receptor alpha signaling (AID 588544).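 Further: 0% = DMSO basal wells and 100% = reference agonist.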
Chain of Retinoic acid receptor RXR-alpha (Homo sapiens) (P19793 whole entry, looked up): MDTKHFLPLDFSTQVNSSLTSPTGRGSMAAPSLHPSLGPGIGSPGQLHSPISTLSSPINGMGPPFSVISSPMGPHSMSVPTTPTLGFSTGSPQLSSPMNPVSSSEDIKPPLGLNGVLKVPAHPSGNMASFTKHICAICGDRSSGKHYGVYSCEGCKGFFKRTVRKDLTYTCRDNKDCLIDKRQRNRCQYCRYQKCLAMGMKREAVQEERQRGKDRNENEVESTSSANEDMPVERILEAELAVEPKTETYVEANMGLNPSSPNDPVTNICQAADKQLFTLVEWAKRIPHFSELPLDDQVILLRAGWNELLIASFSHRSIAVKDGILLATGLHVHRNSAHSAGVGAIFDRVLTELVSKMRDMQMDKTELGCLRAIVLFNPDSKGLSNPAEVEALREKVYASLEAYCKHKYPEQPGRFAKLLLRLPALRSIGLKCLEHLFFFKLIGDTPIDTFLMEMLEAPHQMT
Assay [6] deals with Thyroid hormone receptor beta (Homo sapiens) (UniProt P10828). As to the kind of experiment: qHTS assay for small molecule agonists of thyroid hormone receptor beta signaling (AID 588545). An outline of the steps:
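Agonist activity was read as beta-lactamase CCF4 fluorescence (405 ex, 460/530 em), scaled between DMSO (0%) and 10 nM T3 (100%), then Hill-fitted for EC50 and efficacy. HEK 293 TR-UAS-bla cells in 2% charcoal/dextran FBS medium were exposed 18 h at 37 C.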

Assay [7] in a line: qHTS assay for small molecule antagonists of retinoid X receptor alpha signaling (AID 588546; active means well fitted inhibition curve with a large enough effect in the signal ratio, with a control signal flat, not every such curve was filed as active; the % refers to the signal ratio;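 further: cells stimulated with 9-cis-retinoic acid as agonist; on the % scale 0 is the no-effect control and ±100 the full control effect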). Particulars: HEK293T RXRa-UAS-bla, beta-lactamase ratio, antagonist mode; measured here: W530 green channel, cytotoxicity proxy. The method in brief:
(§2)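 Beta-lactamase reporter inhibition, read as CCF4 fluorescence ratio (ex 405, em 460/530 nm) after 2 h at RT. HEK293T UAS-bla cells, 2500/well, were stimulated with 9-cis-RA at 500 or 100 nM final alongside test compound for 18 h at 37 C.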

Assay [8] concerns the target Retinoic acid receptor RXR-alpha (Homo sapiens) (UniProt P19793). Described as above. Particulars: HEK293T RXRa-UAS-bla, beta-lactamase ratio, antagonist mode. An outline of the steps: as §2
Assay [9] is described as follows: qHTS assay for small molecule activators of the p53 signaling pathway (AID 651743; active means well fitted activation curve with a large enough effect in the signal ratio, not every such curve was filed as active; the % refers to the signal ratio; further: series mostly up to about 92 µM; % of control where 0% means no effect). The settings on record: HCT-116 p53RE-bla, beta-lactamase FRET ratio, 16 h; activation: stronger effect = higher value. An outline of the steps: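 A beta-lactamase reporter under p53 response element control, stably carried by HCT-116 cells, reported pathway activation. Test compounds were applied for 16 hours at 37 C, and fluorescence was measured 2 hours after adding the B/G FRET substrate.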

Assay [10] can be described thus: qHTS assay for small molecule activators of the nuclear factor-kappa B (NF-kB) signaling pathway (AID 651749; active means well fitted activation curve with a large enough effect in the signal ratio; the % refers to the signal ratio; further: series mostly up to about 77 µM; % of control where 0% means no effect). Particulars: NF-kB-bla ME-180 cells, beta-lactamase FRET ratio, 16 h; activation: stronger effect = higher value. An outline of the steps:
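FRET-based beta-lactamase detection in ME-180 cells reports NF-kB response-element-driven transcription following overnight (16 hr) compound treatment.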

Assay [11] can be described thus: qHTS assay for environmental chemicals that activate the Aryl hydrocarbon Receptor (AhR) signaling pathway (AID 651777; active means well fitted curve in the direction sought with a large enough effect; an effect the other way counts as inactive or inconclusive; further: % of control where 0% means no effect; nearly all actives have a fitted effect of over 15% in size). The settings on record: 1A2-DRE human hepatoma cells, luciferase, 24 h; activation: stronger effect = higher value. The method in brief: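 Measured luciferase activity, read 30 min after One-Glo addition at room temperature, from human hepatoma cells bearing a dioxin response element–CYP1A2 promoter reporter and exposed to compound for 24 hr at 37 C.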

In assay [12] the target is Peroxisome proliferator-activated receptor alpha (Homo sapiens) (UniProt Q07869). As to the kind of experiment: qHTS assay for small molecule agonists of the peroxisome proliferator-activated receptor alpha (PPARalpha) signaling pathway (AID 651778; active means well fitted curve in the direction sought with a large enough effect; an effect the other way counts as inactive or inconclusive; further: % of control where 0% means no effect). Particulars: PathHunter PPARalpha complementation, chemiluminescence, 6 h; max response: stronger effect = higher value. An outline of the steps: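 Chemiluminescence from complemented enzyme reported PPARalpha activation in cells after 6 hr of compound treatment at 37 C. The detection reagent was incubated for 60 min at room temperature, and compounds were scored as agonists.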
Chain of Peroxisome proliferator-activated receptor alpha (Homo sapiens) (Q07869 whole entry, looked up): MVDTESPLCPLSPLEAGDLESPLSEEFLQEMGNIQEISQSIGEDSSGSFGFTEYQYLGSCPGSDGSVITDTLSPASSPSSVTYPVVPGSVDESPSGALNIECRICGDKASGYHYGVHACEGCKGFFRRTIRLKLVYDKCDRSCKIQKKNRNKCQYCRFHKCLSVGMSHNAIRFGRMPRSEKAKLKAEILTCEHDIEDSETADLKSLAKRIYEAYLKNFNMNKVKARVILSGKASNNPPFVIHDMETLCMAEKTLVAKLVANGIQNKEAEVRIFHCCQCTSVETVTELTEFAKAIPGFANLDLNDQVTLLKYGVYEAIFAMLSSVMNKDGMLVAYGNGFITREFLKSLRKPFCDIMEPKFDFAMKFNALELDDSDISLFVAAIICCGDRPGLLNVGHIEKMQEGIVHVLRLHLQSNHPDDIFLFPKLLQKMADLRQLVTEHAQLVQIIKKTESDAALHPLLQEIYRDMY

Assay [13] is described as follows: qHTS assay for small molecule agonists of the antioxidant response element (ARE) signaling pathway measured by Nrf2-dependant transcriptional activity (AID 720636; active means well fitted curve in the direction sought with a large enough effect in the repeat runs; an effect the other way counts as inactive or inconclusive;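 further: HepG2 cells with an ARE-driven luciferase reporter; % of control where 0% means no effect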). An outline of the steps:
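In HepG2 cells engineered with an Nrf2-responsive luciferase gene, ARE induction was quantified as luminescence after 16 hr compound treatment at 37 C.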

Assay [14] can be described thus: qHTS assay for small molecule agonists of the antioxidant response element (ARE) signaling pathway measured by Nrf2-dependant transcriptional activity - cell viability counter screen (AID 720653; active means well fitted curve in the direction sought with a large enough effect in the repeat runs; an effect the other way counts as inactive or inconclusive; further: on the % scale 0 is the no-effect control and ±100 the full control effect). The settings on record: ARE-bla HepG2 viability, CellTiter-Glo ATP luminescence, 16 h; max response: stronger effect = lower value. An outline of the steps: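 Cytotoxicity counter screen: intracellular ATP quantified by CellTiter-Glo luminescence in the same ARE-bla HepG2 plates, after 16 h compound exposure and a 2 h beta-lactamase substrate step.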

Assay [15] in a line: qHTS assay for cell viability of HEK293 cells (AID 743288; active means well fitted curve in the direction sought with a large enough effect; an effect the other way counts as inactive or inconclusive; further: on the % scale 0 is the no-effect control and ±100 the full control effect; nearly all actives have a fitted effect of over 50% in size). The settings on record: ATP luminescence (CellTiter-Glo), 18 h; max response: stronger effect = lower value. An outline of the steps:
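Steps: plate 2,000 parental HEK293 cells per well; incubate ≥5 h, 37 C; add compounds in DMSO; incubate 18 h, 37 C; add CellTiter-Glo; wait 30 min at room temperature; read luminescence.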

A short description of assay [16]: qHTS assay for cell viability of the p53RE-bla HCT-116 cell line (AID 743292; active means well fitted curve in the direction sought with a large enough effect; an effect the other way counts as inactive or inconclusive; further: on the % scale 0 is the no-effect control and ±100 the full control effect; nearly all actives have a fitted effect of over 55% in size). An outline of the steps: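 Intracellular ATP of p53RE-bla HCT-116 cells measured by luciferase luminescence following 16 h compound incubation at 37 C; DMSO-only wells served as vehicle controls.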
For assay [17], the target named is Nuclear receptor subfamily 1 group I member 2 (Rattus norvegicus) (UniProt Q9R1A7). Put plainly: qHTS assay for small molecule activators of the rat pregnane X receptor (rPXR) signaling pathway (AID 651751; call rule not given here; further: 0% is about no effect). Particulars: rPXR reporter cells, luciferase (One-Glo), 24 h.
Chain of Nuclear receptor subfamily 1 group I member 2 (Rattus norvegicus) (Q9R1A7 whole entry, looked up): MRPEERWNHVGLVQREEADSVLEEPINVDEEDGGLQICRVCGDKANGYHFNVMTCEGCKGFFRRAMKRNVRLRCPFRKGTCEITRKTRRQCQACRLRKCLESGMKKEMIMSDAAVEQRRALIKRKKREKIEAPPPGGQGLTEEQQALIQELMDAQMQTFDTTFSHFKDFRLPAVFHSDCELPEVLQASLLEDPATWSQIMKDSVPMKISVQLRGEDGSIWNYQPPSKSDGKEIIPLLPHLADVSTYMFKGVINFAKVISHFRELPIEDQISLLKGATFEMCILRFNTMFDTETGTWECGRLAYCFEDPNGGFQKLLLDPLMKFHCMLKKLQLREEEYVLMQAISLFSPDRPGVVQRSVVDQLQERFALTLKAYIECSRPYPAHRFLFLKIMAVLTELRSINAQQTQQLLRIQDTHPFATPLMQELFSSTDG
Assay [18] addresses Estrogen receptor (Homo sapiens) (UniProt P03372). Put plainly: qHTS assay for small molecule agonists of estrogen receptor alpha signaling (AID 588514).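 Further: 0% = vehicle only and 100% = reference agonist; nearly all actives have a fitted effect of over 70% in size.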 The method in brief: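 Read-out: CCF4 fluorescence from a beta-lactamase reporter in ER-alpha-UAS-bla HEK 293 cells after 18 hrs of compound exposure at 37 C. Normalized to 20 nM 17-beta-estradiol (100%) and DMSO (0%).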
Assay [19] addresses Glucocorticoid receptor (Homo sapiens) (UniProt P04150). Put plainly: qHTS assay for small molecule antagonists of glucocorticoid receptor signaling (AID 588533; active means well fitted inhibition curve with a large enough effect in the signal ratio, with a control signal flat, not every such curve was filed as active; the % refers to the signal ratio;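 further: cells stimulated with 2 nM dexamethasone as agonist; on the % scale 0 is the no-effect control and ±100 the full control effect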). An outline of the steps:
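Antagonist-mode qHTS: compound titrations added to GRE-bla HeLa cells, then dexamethasone 2 nM final; 18 h, 37 C. CCF4 FRET fluorescence normalized to dexamethasone and DMSO; IC50 from Hill fit.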

The target of assay [20] is Thyroid hormone receptor beta (Homo sapiens) (UniProt P10828). As to the kind of experiment: qHTS assay for small molecule antagonists of thyroid hormone receptor beta signaling (AID 588547; active means well fitted inhibition curve with a large enough effect in the signal ratio, with a control signal flat, not every such curve was filed as active; the % refers to the signal ratio). Particulars: TR-UAS-bla HEK293, beta-lactamase ratio, antagonist mode, 18 h. An outline of the steps:
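Inhibition of T3-driven (0.4nM final) beta-lactamase reporter activity was measured over 0.59 nM to 92 uM compound after 18 h at 37 C. The cells were GripTite HEK293 TR-UAS-bla in charcoal/dextran-stripped serum, with CCF4 ratio read-out and IC50 from Hill fits.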

The structures appear in SMILES notation. Records with an inconclusive call do not appear. The source made the active and inactive calls. Unless noted, the call rests on the fitted dose curve.

Chain of Glucocorticoid receptor (Homo sapiens) (P04150 whole entry, looked up): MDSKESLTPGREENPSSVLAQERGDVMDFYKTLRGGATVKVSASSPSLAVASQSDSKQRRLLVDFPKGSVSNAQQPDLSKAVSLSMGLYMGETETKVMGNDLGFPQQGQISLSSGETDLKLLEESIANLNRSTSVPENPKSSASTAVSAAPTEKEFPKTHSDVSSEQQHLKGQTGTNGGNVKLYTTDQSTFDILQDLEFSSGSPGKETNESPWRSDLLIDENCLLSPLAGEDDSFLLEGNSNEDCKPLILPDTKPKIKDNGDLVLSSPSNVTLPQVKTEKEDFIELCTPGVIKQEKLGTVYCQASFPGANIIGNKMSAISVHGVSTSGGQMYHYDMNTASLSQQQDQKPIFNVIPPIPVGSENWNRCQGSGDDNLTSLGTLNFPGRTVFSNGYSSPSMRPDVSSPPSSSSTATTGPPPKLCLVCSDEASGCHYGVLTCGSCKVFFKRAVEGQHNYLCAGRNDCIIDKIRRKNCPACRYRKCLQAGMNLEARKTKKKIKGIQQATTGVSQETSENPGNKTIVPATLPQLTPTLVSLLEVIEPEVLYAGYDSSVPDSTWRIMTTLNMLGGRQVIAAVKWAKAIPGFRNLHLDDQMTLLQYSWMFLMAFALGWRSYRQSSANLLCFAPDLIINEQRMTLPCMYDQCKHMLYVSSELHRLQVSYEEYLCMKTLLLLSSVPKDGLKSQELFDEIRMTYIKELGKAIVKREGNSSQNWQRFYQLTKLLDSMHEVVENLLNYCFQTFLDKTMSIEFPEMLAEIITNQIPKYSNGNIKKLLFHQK
Chain of Peroxisome proliferator-activated receptor delta (Homo sapiens) (Q03181 whole entry, looked up): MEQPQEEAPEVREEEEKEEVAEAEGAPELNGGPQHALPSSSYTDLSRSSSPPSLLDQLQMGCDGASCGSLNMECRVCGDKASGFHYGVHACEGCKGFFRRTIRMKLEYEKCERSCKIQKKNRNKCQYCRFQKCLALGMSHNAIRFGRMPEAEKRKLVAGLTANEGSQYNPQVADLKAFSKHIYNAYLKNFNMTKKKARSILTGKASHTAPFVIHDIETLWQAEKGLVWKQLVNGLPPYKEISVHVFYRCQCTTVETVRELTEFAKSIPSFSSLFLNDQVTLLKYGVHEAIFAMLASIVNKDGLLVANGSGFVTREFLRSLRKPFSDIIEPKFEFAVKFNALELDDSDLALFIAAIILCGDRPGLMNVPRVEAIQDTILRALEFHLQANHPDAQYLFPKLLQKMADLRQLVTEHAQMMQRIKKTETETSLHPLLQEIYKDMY
Chain of Thyroid hormone receptor beta (Homo sapiens) (P10828 whole entry, looked up): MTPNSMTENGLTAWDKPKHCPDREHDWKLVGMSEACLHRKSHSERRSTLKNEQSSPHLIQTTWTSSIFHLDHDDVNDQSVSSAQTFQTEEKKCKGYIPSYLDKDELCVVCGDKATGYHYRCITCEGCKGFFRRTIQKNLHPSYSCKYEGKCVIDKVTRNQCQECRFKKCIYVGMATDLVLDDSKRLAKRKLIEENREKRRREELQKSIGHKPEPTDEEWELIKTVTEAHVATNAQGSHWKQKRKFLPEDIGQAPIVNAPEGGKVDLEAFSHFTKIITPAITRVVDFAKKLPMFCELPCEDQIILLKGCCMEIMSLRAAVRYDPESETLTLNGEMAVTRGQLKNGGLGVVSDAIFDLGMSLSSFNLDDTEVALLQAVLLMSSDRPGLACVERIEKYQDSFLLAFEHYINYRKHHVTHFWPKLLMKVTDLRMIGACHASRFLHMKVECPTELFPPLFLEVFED
Chain of Estrogen receptor (Homo sapiens) (P03372 whole entry, looked up): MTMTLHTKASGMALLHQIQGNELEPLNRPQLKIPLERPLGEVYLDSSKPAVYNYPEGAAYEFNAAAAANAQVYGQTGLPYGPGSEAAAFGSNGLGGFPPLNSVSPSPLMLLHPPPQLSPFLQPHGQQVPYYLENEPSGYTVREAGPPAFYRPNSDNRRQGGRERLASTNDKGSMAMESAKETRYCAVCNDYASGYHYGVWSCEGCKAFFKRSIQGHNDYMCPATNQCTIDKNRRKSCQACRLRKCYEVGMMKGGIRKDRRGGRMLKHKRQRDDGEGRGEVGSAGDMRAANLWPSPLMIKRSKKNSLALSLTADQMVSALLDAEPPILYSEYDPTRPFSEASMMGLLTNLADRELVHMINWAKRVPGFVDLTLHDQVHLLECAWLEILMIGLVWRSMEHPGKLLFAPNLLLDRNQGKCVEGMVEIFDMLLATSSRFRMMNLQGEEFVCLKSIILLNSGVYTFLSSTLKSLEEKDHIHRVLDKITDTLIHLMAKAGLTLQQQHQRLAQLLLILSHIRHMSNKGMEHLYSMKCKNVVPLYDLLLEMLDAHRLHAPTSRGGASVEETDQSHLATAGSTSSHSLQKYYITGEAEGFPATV
Chain of Vitamin D3 receptor (Homo sapiens) (P11473 whole entry, looked up): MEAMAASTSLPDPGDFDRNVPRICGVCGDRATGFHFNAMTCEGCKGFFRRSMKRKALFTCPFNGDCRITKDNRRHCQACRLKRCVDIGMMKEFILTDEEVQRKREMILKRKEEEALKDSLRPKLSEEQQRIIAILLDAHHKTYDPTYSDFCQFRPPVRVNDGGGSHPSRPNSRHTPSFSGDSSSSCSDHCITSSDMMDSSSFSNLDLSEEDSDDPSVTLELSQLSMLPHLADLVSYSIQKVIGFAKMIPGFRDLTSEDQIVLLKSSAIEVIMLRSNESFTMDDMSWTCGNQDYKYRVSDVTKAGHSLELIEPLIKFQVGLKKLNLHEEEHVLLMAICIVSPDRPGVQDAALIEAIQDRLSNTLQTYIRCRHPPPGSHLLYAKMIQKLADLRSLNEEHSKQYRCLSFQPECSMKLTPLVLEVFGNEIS

`COC(=O)c1sccc1S(=O)(=O)NC(=O)Nc1nc(C)nc(OC)n1`: in [1], the result was inactive. In addition, the max response in [2] is -31.9%; in assay [7] it was -1.17%; in [8] it was -14.7% (inactive); in assay [12], -0.482% (inactive); in assay [14], 2.61% (inactive); in [15], -12% (inactive). Also, the max response in assay [17] is 3.77% (inactive). Also, the Potency entry in assay [3], in [4], in assay [5], in assay [6], in assay [13] and in assay [16] was “inactive” in each case. The values for the activation in assay [9], in assay [10] and in [11] were -3.25% (inactive), -1.57% (inactive) and 0.948% (inactive), respectively.
For the molecule `CCOP(=O)(OCC)SCSP(=S)(OCC)OCC`, the Potency entry in assay [18], in assay [19], in [3], in assay [4], in [6] and in assay [16] was “inactive” each time. Besides, the result in [1] was inactive. Moreover, the max response was -37.2% in assay [2]; -5.91% in [7]; -11.3% (inactive) in [8]; -0.113% (inactive) in [12]; -1.01% (inactive) in assay [14]; -5.51% (inactive) in [15]. Further, the activity change % (negative = inhibition) in assay [20] is -5.46% (inactive). Besides, the activation in [9] was -1.69% (inactive); in [10], 1.64% (inactive); in assay [11] it was 6.55% (inactive).
With `CCOP(=S)(OCC)SCCl`, the Potency result in assay [18], in assay [19], in assay [4], in assay [13] and in assay [16] was “inactive” each time. In addition, the activity change % (negative = inhibition) in [20] is -1.44% (inactive). Also, the activation in assay [9] was 0.473% (inactive); in assay [10] it was -1.72% (inactive); in assay [11], 0.0178% (inactive). The max response in [12] is -3.54% (inactive); in assay [14] it was -13.5% (inactive); in assay [15], -19.2% (inactive); in assay [17], -4.02% (inactive).
Regarding `COP(=S)(OC)Oc1c(Cl)cc(C)cc1Cl`, the result in [1] was inactive. Further, the max response in assay [2] was -4.3%; in [7], -6.8%; in assay [12], 5.67% (inactive); in [14], -1.53% (inactive); in assay [15], -18.5% (inactive); in assay [17], 1.76% (inactive). Further, the Potency result in assay [3], in [4], in assay [5], in assay [6], in assay [13] and in assay [16] was “inactive” throughout. Moreover, the activity change % (negative = inhibition) in assay [20] was 7.32% (inactive). Besides, the figures for the activation in assay [9] and in [10] were 7.93% (inactive) and -0.0055% (inactive), respectively.
Take `O=[N+]([O-])Nc1nccn1Cc1ccc(Cl)nc1`: the Potency entry in [18], in assay [19], in [3], in assay [4], in assay [5] and in [6] was “inactive” in each case. Also, the Potency entry in assay [13] and in [16] was “inactive” in each case. Further, in [1], the result was inactive. Moreover, the max response was 19.2% in assay [2]; -3.06% in [7]; 5.37% (inactive) in assay [8]; -0.0433% (inactive) in [12]; -10.2% (inactive) in assay [14]; -8% (inactive) in assay [15]. Besides, in assay [17], the max response was -4.49% (inactive). The activity change % (negative = inhibition) in assay [20] is -3.59% (inactive). For the same molecule, the results for the activation in [9] and in [10] were -1.74% (inactive) and -1.97% (inactive), respectively.
For the molecule `CCSCCSP(=O)(OC)OC`, the Potency result in [18], in assay [19], in assay [3], in assay [5], in assay [6] and in assay [13] was “inactive” in each case. Moreover, the Potency entry in assay [16] was “inactive”. Moreover, the outcome in assay [1] was inactive. Also, the max response is -10.5% in [2]; -9.27% in assay [7]; -0.524% (inactive) in assay [8]; -0.363% (inactive) in [12]; -6.91% (inactive) in assay [14]; -1.87% (inactive) in assay [15]. In assay [17], the max response is -1.46% (inactive). Also, the activity change % (negative = inhibition) in [20] was 4.21% (inactive). Also, the activation in assay [9] is 2.18% (inactive); in [10], -0.99% (inactive); in [11], -0.526% (inactive).
